From the supplement of paper PMC6555819

tested on: VDR:RXRa (NR concentration 270 nM, RXRa partner concentration 90 nM); assay: PBM binding z-score (relative to random genomic background probes); higher = stronger binding; sequences stand for … in GC…GCGATTGACAGCGTAGAATGAAGG
Description: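 Protein-binding microarray (Agilent 4x180K custom design, double-stranded 60-nt probes: 5' GC cap, 34-nt variable region, 24-nt constant primer region; full probe sequence given). Purified or IVT nuclear receptor:RXRα heterodimers (3:1 NR:RXRα, mostly 270:90 nM) or homodimers were incubated for 1 h in PBS with 2% milk and no ligand, then detected with Alexa488 antibodies. Fluorescence from o1-orientation probes (~5 replicates averaged) was converted to z-scores against 500 random hg19 background probes. Variable regions are seed direct-repeat (DR0–DR5) sites, all their single-nucleotide variants and half-site ablations.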

| Sequence | PBM binding z-score |
| --- | --- |
| TCTGCTTGGTCAACGATGGTCAGCTAATCTGCTA | -0.63 |
| CGAACTGGGTCACCAGGACAGTGAAGAGGTTGGA | 2.13 |
| ATCGAAAGGTCGTGAAGTGAGTATACAGAAAGGC | 3.26 |
| ACCAGCAGGCCAAGGGTCACTCAAGATTAGTCCG | 2.47 |
| CCTACTGGGCGACGAAAGGTCATTGATTCAGTGA | 3.36 |
| ATATGTAGGTCATCGGGTCATTCAGTTTGCGCAT | 6.28 |
| ATATGTAGGTTAGGGTCATACAGAAAGTAGGGAA | 4.24 |
| CGAACTAGGTCACCAGGACAGTCAAGAGGTTGGA | 2.18 |
| ATCGTAAGGTCGTGAGGTGAGTATACAGAAAGGC | 2.8 |
| CAAACTAGGTCACGAAAGGGCAAAGTCGAATGAC | 5.28 |
| CGAACTAGGTCAAAGGACACTGAAAGGCGACGTA | 1.74 |
| TTACCAAGGTGAACTGAGGTCGTTGATCCAACTC | 5.77 |
| CCGAGTAGGTGACGAGGGGGCATTCAGTGCGAAT | 4.37 |
| CTATGTAGGTTAAGGGGGTCATTCTGTTTGAAAG | 7.27 |
| CCTACTGGGCCAAAAAGGTAATTGATGCCGATAA | -0.157 |
| GCTTACGGGTCAAAGGTTACAGCATGAATAGAAT | 5.69 |
| TGAATGAGGTTAAAGGTCAGGGAACGTGGCGTCG | 5.85 |
| TAGCCTAGGTCATTGGGCCAGTATAGTACGCATC | 2.11 |
| TCGAGTAGGTTACGGGGCCATTCAGGGATGAAGA | 1.26 |
| GCTTACGGGTCAAAGGTTATGGCATGAATAGAAT | 5.58 |

| Sequence | PBM binding z-score |
| --- | --- |
| GCATATAGGTAATTCAAGGTGAAAGTCCGATTGT | 0.627 |
| CCTTACGGGTCACTTACAGGTTATAGCATTTGGA | 3.6 |
| CGAACTAGGTCACCCGGACAGTGAAGAGGTTGGA | 2.69 |
| CGTCCAAGGTCATAAGAGGTCAGTGAAGACAGAT | 6.96 |
| CTGTGTAGGTTAAGGGGGTCATTCAGTTTGAAAG | 7.46 |
| CTATGTAGGGTAAGGGGGTCATTCAGTTTGAAAG | 7.01 |
| GCTCGGGGGACAAGGTCAGAGCTTTGTCCGTAGA | 3.07 |
| CGTCGAAGGTCAATGCTAGGTCAGTGAAAGCATT | 4.47 |
| CTATGTACGTTAAGGGGGTCATTCAGTTTGAAAG | 6.72 |
| AGTCAAAGGTCAGGACGAGGTAACGTAAAGCACG | 4.83 |
| TGACTGAGGTTAAAGATCAGGGAACGTGGCGTCG | 1.69 |
| CGAACCAGGTCACCAGGACAGTGAAGAGGTTGGA | 3.17 |
| CGAACCAGGTCAAAGGACAGTGAAAGGCGACGTA | 2.44 |
| TAGAGTAGGTTACGGGGGCATTCAGGGATGAAGA | 4.09 |
| CCTTACGGGTCAAGGTAATAGCACGGGTGGTACG | 2.65 |
| CTATGTAGGTTAAGGGCGTCATTCAGTTTGAAAG | 0.981 |
| TGTCAGAGTTCAAAGGTAACGTAAGTATCCACAC | 5.75 |
| CTGAGTAGGTTACGAGGGGGCATTCAGTGCGAAT | 5.14 |
| CCGAGTAGGTTAAGAGGGGGCATTCAGTGCGAAT | 5.44 |
| CGTCCAAGGTCAGCAGGTCACTGAAAGCGACGTG | 4.5 |
